In PubChem BioAssay:
The source made the active and inactive calls.

How the values were obtained:
[1] = small molecules captured by biotinylated probe aFSTL3 – biochemical, small-molecule microarray, fluorescence 635/667, stem cell growth factor project, primary screen (AID 1064); details: higher = more signal;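 further: measures binding of the biotinylated anti-FSTL3 antibody to printed compounds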
[2] = binders from COS7 lysate, DM2A8 probe, primary screen, torsin A project, cell lysate, small-molecule microarray, fluorescence 635/667 (AID 1065); details: higher = more signal, COS7 lysate expressing mutant human TOR1A
[3] = small molecules captured by biotinylated probe aFGF2 – biochemical, small-molecule microarray, fluorescence 635/667, stem cell growth factor project, primary screen (AID 1067); details: higher = more signal;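 further: measures binding of biotinylated aFGF2 protein to printed compounds on slides; z-score merges feature fluorescence and signal-to-noise across triplicate slides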
[4] = small molecules captured by biotinylated probe aFGF10 – biochemical, small-molecule microarray, fluorescence 635/667, stem cell growth factor project, primary screen (AID 1071); details: higher = more signal;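 further: score merges 667 nm spot intensity and signal to noise from triplicate slides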
[5] = target: Neurogenic locus notch homolog protein 2 (Homo sapiens) (UniProt Q04721); assay: small molecules binding Notch2 protein – biochemical, small-molecule microarray, 635 nm fluorescence, stem cell growth factors, primary screen (AID 1073); details: higher = more signal
[6] = target: Pro-neuregulin-1, membrane-bound isoform (Homo sapiens) (UniProt Q02297); assay: small molecules binding neuregulin-1 protein – biochemical, small-molecule microarray, fluorescence 635/667, psychiatric disease protein project, primary screen (AID 1075); details: NRG1 binding, 635 nm fluorescence, higher = more signal;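 further: score combines 667 nm spot fluorescence with signal to noise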
[7] = system: Neuregulin-1 EGF-like domain; assay: small molecules binding NRG1 EGF domain – biochemical, small-molecule microarray, 635 nm fluorescence, primary screen (AID 1081); details: higher = more signal;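 further: binding of the protein to compounds printed on small-molecule microarray slides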
[8] = FRG1 expression reporter modulators in myotubes – cell-based, C2C12 myotubes, firefly/Renilla luciferase, luminescence, FRG1 inhibition for FSHD, primary screen (AID 1084); details: FRG1 promoter luciferase, higher = more signal, called active from +8 up or from −8 down
[9] = small molecules captured by biotinylated probe aFST – biochemical, small-molecule microarray, fluorescence 635/667, stem cell growth factor project, primary screen (AID 1086); details: higher = more signal;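 further: score merges 667 nm fluorescence with signal-to-noise of each printed compound spot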
[10] = binders of probe aHhip on microarray, primary screen, stem cell growth factor project, biochemical, small-molecule microarray, fluorescence 635/667 (AID 1087); details: higher = more signal;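 further: score merges spot fluorescence at 667nm with spot signal to noise ratio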

Sequence of Pro-neuregulin-1, membrane-bound isoform (Homo sapiens) (Q02297 whole entry, looked up, the tested form may be a part, canonical isoform): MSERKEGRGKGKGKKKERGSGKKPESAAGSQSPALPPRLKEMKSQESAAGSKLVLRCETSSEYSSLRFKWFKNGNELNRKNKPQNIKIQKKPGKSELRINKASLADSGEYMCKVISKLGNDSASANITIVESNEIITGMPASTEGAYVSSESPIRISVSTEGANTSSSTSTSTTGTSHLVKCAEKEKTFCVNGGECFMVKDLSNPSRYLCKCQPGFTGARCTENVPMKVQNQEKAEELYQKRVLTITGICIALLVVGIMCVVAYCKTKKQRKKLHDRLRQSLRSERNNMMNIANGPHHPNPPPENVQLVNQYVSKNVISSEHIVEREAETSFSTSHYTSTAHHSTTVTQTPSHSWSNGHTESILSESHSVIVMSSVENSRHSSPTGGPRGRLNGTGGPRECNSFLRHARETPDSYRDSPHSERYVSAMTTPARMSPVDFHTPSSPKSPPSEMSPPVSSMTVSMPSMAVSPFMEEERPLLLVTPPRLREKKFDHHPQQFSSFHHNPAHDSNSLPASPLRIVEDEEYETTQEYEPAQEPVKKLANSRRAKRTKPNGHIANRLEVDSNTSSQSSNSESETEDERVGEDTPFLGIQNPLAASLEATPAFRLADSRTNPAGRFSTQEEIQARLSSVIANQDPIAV
Sequence of Neurogenic locus notch homolog protein 2 (Homo sapiens) (Q04721 whole entry, looked up, canonical isoform): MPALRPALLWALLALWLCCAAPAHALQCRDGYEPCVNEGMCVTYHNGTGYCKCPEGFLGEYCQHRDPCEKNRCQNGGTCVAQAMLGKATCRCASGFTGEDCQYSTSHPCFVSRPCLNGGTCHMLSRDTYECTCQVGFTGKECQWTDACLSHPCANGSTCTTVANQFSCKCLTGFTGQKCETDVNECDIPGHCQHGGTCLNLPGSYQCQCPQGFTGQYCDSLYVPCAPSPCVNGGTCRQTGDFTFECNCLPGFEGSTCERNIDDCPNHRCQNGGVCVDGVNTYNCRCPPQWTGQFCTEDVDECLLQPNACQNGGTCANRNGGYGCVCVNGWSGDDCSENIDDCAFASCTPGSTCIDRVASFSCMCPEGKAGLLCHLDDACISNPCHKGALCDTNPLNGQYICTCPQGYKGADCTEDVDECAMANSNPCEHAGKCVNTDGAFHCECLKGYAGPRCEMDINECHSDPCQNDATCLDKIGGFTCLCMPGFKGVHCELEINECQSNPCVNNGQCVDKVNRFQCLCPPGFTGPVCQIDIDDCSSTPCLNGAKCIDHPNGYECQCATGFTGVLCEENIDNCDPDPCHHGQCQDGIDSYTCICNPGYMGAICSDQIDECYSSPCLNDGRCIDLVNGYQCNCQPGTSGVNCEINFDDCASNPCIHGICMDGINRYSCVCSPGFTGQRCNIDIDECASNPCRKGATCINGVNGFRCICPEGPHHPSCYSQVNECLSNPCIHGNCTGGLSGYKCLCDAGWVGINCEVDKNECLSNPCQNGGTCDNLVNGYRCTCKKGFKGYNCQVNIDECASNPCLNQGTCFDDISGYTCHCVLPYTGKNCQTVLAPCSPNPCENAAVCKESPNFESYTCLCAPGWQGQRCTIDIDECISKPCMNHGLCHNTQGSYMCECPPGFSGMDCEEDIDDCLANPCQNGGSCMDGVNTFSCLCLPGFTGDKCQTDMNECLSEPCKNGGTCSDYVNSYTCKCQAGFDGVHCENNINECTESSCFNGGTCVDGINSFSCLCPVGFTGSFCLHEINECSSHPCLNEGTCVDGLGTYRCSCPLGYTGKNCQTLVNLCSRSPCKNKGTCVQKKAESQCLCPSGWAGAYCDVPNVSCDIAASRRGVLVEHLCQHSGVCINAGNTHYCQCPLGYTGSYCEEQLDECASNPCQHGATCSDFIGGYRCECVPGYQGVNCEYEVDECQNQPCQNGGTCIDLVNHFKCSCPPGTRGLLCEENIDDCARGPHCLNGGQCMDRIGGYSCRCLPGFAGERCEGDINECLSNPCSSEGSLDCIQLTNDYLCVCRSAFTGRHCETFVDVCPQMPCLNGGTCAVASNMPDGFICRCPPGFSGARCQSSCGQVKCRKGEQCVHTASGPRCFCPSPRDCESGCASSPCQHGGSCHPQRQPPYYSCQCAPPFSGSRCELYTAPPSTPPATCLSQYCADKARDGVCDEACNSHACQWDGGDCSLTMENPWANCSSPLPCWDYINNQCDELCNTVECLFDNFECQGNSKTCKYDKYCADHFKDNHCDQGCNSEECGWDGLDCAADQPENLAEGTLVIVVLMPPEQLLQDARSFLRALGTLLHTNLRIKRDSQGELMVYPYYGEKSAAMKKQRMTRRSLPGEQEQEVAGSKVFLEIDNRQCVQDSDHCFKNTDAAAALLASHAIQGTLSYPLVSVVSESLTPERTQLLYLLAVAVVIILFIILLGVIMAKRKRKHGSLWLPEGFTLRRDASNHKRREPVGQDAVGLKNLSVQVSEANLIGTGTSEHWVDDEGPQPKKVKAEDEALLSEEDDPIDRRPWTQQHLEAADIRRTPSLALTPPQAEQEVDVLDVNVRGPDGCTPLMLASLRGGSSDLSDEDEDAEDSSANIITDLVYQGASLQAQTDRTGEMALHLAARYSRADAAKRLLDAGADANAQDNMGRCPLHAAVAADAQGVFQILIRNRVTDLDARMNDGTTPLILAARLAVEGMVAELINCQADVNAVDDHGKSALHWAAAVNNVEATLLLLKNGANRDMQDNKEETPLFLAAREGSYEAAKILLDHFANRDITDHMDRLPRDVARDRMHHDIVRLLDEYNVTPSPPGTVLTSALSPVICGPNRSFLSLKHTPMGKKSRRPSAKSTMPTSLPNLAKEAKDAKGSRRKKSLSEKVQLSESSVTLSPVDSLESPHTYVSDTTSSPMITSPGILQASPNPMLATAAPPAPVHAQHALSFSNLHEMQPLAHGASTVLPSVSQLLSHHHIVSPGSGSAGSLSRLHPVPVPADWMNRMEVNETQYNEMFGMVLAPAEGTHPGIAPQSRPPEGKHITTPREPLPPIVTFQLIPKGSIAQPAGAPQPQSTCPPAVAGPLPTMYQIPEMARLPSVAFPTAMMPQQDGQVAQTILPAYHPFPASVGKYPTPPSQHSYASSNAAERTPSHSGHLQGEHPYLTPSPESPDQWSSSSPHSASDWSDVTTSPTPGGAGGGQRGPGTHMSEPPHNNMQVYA

SMILES	composite z-score [1]	composite z-score [2]	composite z-score [3]	composite z-score [4]	composite z-score [5]	composite z-score [6]	composite z-score [7]	z-score [8]	composite z-score [9]	composite z-score [10]
COc1ccc([Si](C)(C)[C@H]2[C@H](CC(=O)N3Cc4ccccc4C[C@H]3CO)O[C@@]3(C(=O)N(Cc4cccc(N5CCC5=O)c4)c4ccccc43)[C@@H]2C)cc1	-0.26	0.479	-0.07	0.726	0.793	0.871	1.29	-2.41 (inactive)	0.256	-0.13
COC(=O)[C@@]1(Cc2ccc(OC)cc2)[C@H]2c3cc(C(=O)N4CCCC4)n(CCN4CNCC4=O)c3C[C@H]2CN1C(=O)c1ccccc1	2.52	0.873	0.797	1.22	1.4	1.78	1.45	0.632 (inactive)	2.37	3.13
CC(CO)N1C(=O)[C@@H]2C3C(=O)OCCC/C=C\[C@H]3OC23C=CCN(C(C)(C)C)C(=O)[C@@H]13 (stereo not given in full)	0.104	0.733	-0.0971	0.255	0.162	0.182	1.17	-1.23 (inactive)	-0.269	0.0373
COC(=O)[C@]1(CCC(=O)OC(C)(C)C)N=C(c2ccc(OCCCO)cc2)O[C@@H]1c1ccccc1CN=[N+]=[N-]	0.995	-0.0569	-0.0073	0.0301	0.53	0.971	1.14	-3.06 (inactive)	0.773	-0.169
COc1cc(C(O)C2C=CC3C(=O)NC(=O)C3N2Nc2ccccn2)cc(OC)c1OC (stereo not given)	-0.184	0.299	0.0353	0.52	1.4	0.802	1.3	1.73 (inactive)	0.0676	-0.0618
COC(=O)C(CC#Cc1ccc2c(c1)[C@]1(C(=O)N2)[C@H](C(=O)Nc2nc3ccccc3s2)[C@H]2C(=O)O[C@H](c3ccccc3)[C@H](c3ccccc3)N2[C@@H]1c1ccc(O)cc1)C(=O)OC	-0.485	0.919	0.0495	0.621	1.33	1.37	1.36	1.28 (inactive)	0.688	-0.0618
O=C(N1CCCCC1)[C@]1(Cc2ccccc2)N=C(c2ccc(OCCCO)cc2)O[C@@H]1c1ccccc1	0.542	0.0149	-0.0183	0.541	1.51	1.03	0.884	-0.636 (inactive)	0.979	0.289
CC(C)NC(=O)[C@@]1(c2ccc([N+](=O)[O-])cc2)CC(=O)N(C2CCCCC2)[C@@H]1c1ccc(CO)cc1I	1.12	0.586	-0.0548	-0.0891	-0.0016	0.662	1.12	0.286 (inactive)	0.178	0.426
CCCC[C@H]1OB(O)C[C@H]2C1=C(COC)Cn1c(=O)n(-c3ccccc3)c(=O)n12	-0.516	0.107	-0.157	0.392	0.325	-0.19	0.484	0.103 (inactive)	0.199	-0.236
CCC[C@@H]1C[C@@]1(CCC)[C@@H](NC(=O)c1ccccc1)c1cccc(Cl)c1	1.63	0.249	0.783	0.948	1.47	0.753	1.09	0.379 (inactive)	2.29	0.53
[N-]=[N+]=Nc1ccccc1[C@H]1OC(c2ccc(OCCCO)cc2)=N[C@@]1(CCS(=O)(=O)c1ccccc1)C(N)=O	1.5	0.449	0.0797	1.07	0.742	0.9	1.34	3.44 (inactive)	1.04	0.111
CCN(CC)c1ccc(N2CC=CC34O[C@@H]5C=CCCOC(=O)C5[C@H]3C(=O)N(CCCCCCO)[C@@H]4C2=O)cc1 (stereo not given in full)	-0.16	0.345	-0.16	-0.286	-0.439	-0.173	1.6	-0.959 (inactive)	-0.581	-0.249
C=CC[C@]1(C(=O)NCCCOC)N=C(c2ccc(OCCCO)cc2)O[C@H]1c1ccccc1CN=[N+]=[N-]	1.07	0.717	-0.0981	0.807	1.49	1.3	1.08	0.373 (inactive)	0.952	0.335
NC(=O)[C@@H]1[C@H]2C(=O)O[C@H](c3ccccc3)[C@H](c3ccccc3)N2[C@H](c2ccc(O)cc2)[C@@]12C(=O)Nc1ccccc12	0.241	-0.933	-0.179	0.0547	-0.985	2.01	0.476	0.308 (inactive)	-0.114	-0.314
C=CCC(OC(C)=O)[C@@H]1[C@@H](N(Cc2cccc3ccccc23)C(=O)c2ccc(-c3ccccc3)cc2)c2cc(OCCCO)ccc2N1C(=O)c1ccc2ccccc2c1 (stereo not given in full)	-0.484	0.306	-0.0647	-0.0203	0.104	0.148	0.0031	-0.0039 (inactive)	0.131	0.0722
COc1cc2c(cc1O)C(c1cccs1)N(C)CC2 (stereo not given)	-0.101	-0.493	-0.201	-0.143	-0.521	-0.714	-0.31	0.52 (inactive)	-0.166	-0.0994
CCCCCN1CC=CC23O[C@@H]4/C=C\CCC(C)OC(=O)C4[C@H]2C(=O)N(C(C)CO)[C@@H]3C1=O (stereo not given in full)	-0.411	-1.14	-0.164	-0.043	-0.602	0.946	0.38	-1.32 (inactive)	-0.258	-0.268
